# DT40 TDP1 no CPT – qHTS for Inhibitors of human tyrosyl-DNA phosphodiesterase 1 (TDP1): qHTS in cells in absence of CPT; DT40 Tdp1-/- hTDP1 cells, no CPT, ATP luminescence, 48 h; Potency, µM (series often up to 46.2 µM), for the others: at the highest dose activity change, negative = growth inhibition, actives largely listed as inhibitors; 420,000 compounds, 15% hits; further: potency means the concentration at half of the fitted maximal effect; on the % scale 0 is the no-effect control and ±100 the full control effect; nearly all actives have a fitted effect of over 55% in size
#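 Readout: luminescence from CellTiter-Glo after 30 min in the dark at RT. Cells: DT40 Tdp1-/- with stable hTDP1, 400/well. Exposure: compounds alone, ≥48 hr, 37 °C.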
# TDP1 block – qHTS Assay for Inhibitors of Tyrosyl-DNA Phosphodiesterase (TDP1) | Tyrosyl-DNA phosphodiesterase 1 (Homo sapiens), Q9NUW8 | recombinant TDP1, AlphaScreen DNA substrate cleavage | Potency, µM (highest dose often 130 µM), for the others: at the top dose activity change, negative = inhibition, actives largely listed as inhibitors | 350,000 compounds, 0.28% hits | AID 485290, 2010; further: potency means the concentration at half of the fitted maximal effect; on the % scale 0 is the no-effect control and ±100 the full control effect; nearly all actives have a fitted effect of over 40% in size
# Target sequence (Q9NUW8 whole entry, looked up): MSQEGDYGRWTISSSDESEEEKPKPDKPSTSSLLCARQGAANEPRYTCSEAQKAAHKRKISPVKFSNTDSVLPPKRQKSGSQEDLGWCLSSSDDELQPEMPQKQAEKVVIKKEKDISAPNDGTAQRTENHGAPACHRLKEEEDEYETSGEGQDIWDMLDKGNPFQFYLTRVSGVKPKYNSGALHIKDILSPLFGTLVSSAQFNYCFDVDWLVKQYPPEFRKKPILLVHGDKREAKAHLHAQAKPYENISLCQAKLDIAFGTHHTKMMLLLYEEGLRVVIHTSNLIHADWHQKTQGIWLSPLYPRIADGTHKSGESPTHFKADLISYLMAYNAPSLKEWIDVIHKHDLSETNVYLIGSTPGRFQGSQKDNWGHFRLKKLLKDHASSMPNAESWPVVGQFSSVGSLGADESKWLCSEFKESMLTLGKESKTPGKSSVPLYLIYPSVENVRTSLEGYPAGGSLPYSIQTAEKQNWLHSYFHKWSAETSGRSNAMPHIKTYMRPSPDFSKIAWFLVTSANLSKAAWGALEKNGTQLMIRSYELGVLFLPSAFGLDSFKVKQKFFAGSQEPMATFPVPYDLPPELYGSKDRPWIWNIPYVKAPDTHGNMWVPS
#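 Signal: AlphaScreen proximity between streptavidin donor and anti-FITC acceptor beads on intact substrate. Reaction: Tdp1 1 nM, substrate 15 nM final, 5 min RT after 15 min compound preincubation.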
# uPA surface inh – qHTS for Inhibitors of Cell Surface uPA Generation. AID 540303, 2011. cell surface uPA generation assay, qHTS. 330,000 compounds, 0.31% hits. Potency, µM (series often up to 38.3 µM), for inactives: at the top dose activity change, negative = inhibition, actives largely listed as inhibitors; active means well fitted inhibition curve with a large enough effect; inconclusive means small, poorly fitted or top-dose-only effect; inactive means no such curve, though single readings can be large or run the other way; tested in mouse RAW 264.7 cells; further: potency means the concentration at half of the fitted maximal effect; on the % scale 0 is the no-effect control and ±100 the full control effect; nearly all actives have a fitted effect of over 55% in size
# miR-21 reporter – qHTS Assay for Modulators of miRNAs and/orActivators of miR-21; HeLa miR-21 FLuc reporter, luciferase, 48 h; AID 2288, 2010; Potency, µM (highest dose often 38.3 µM), inactives show at the highest dose activity change, positive = activation, most hits filed as activators; 340,000 tested, under 10 active;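 further: % of control where 0% means no effect; miR-21 action dims this reporter so a rising signal means less miR-21 action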
#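 HeLa miR-21-FLuc reporter line, endogenous miR-21; 2000 cells/well in DMEM/10% FBS; compound titration up to ~40uM final, 48 h, 37 degree Celsius; luciferase detection reagent, 15 min lysis, CCD luminescence.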
# TDP1 cell CPT – qHTS for Inhibitors of human tyrosyl-DNA phosphodiesterase 1 (TDP1): qHTS in cells in presence of CPT; chicken DT40 Tdp1-/-;hTDP1 cells + 20 nM CPT, ATP luminescence, 48 h; Potency, µM (series often up to 46.2 µM), inactives show at the highest dose activity change, negative = growth inhibition, hits mostly inhibitors; 420,000 compounds, 12% hits; AID 686979, 2013; further: potency means the concentration at half of the fitted maximal effect; on the % scale 0 is the no-effect control and ±100 the full control effect; nearly all actives have a fitted effect of over 55% in size
#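 Chicken DT40 Tdp1-/- cells stably complemented with human TDP1 were seeded at 400 cells/well in medium containing 20 nM camptothecin, exposed to pin-transferred compounds, and grown at 37 °C for at least 48 hr. Viability was read as ATP luminescence.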
# An asterisk follows results filed as active; ? = inconclusive; . = no result given. Compounds with a hit are over-represented: about 16% of the library has one in this group of screens. Unless noted, the call rests on the fitted dose curve; in most records, active means well fitted curve in the direction sought with a large enough effect; inconclusive means small, poorly fitted or top-dose-only effect, or another doubt; inactive means no such curve, though single readings can be large; an effect the other way counts as inactive or inconclusive.
SMILES,DT40 TDP1 no CPT,TDP1 block,uPA surface inh,miR-21 reporter,TDP1 cell CPT
Cc1ccc(NC(=O)Cc2cc(C(=O)O)c3ccccc3n2)c(C)c1,20.6µM*,0.0%,?,29.0%,14.6µM*
CCC(C)(C)NC(=O)CN(CC1CCCO1)C(=O)CNS(=O)(=O)c1ccccc1 (configuration not stated),-17.1%,.,-0.8%,-0.1%,12.1%
CC(C)NC(=O)N(C)C[C@H]1Oc2cc(C#Cc3ccc(F)cc3)ccc2S(=O)(=O)N([C@H](C)CO)C[C@H]1C,?,.,.,.,23.1µM*
O=C(COC(=O)c1ccc(Cl)nc1)Nc1ccc(S(=O)(=O)N2CCCC2)cc1,-0.2%,2.7%,2.3%,-2.9%,-13.4%
O=C(NC1CCCCC1)N(CCN1CCOCC1)Cc1cc2cc3c(cc2[nH]c1=O)OCCO3,?,4.2%,.,-15.8%,13µM*
COc1ccccc1NC(=O)NCCN1CCCCC1,6.4%,-9.6%,28.9%,-1.1%,-1.0%
C/C(Cl)=C/Cn1c(SC(C)C)nc2c1c(=O)[nH]c(=O)n2C,16.4µM*,-2.1%,-8.5%,-14.0%,?
Cc1ccc(C(=O)N2CCN(c3ccc([N+](=O)[O-])c(NCc4cccnc4)c3)CC2)cc1,?,8.1%,-10.9%,-0.6%,-15.4%
COc1ccc2[nH]c3c(c2c1)CCN(C(=O)c1cccc(Cl)c1)C3c1ccc(F)cc1 (configuration not stated),?,6.4%,.,20.9%,?
Cc1ccc(N2C(=O)CS(=O)(=O)C23C(=O)N(Cc2ccccc2F)c2ccccc23)cc1Cl (configuration not stated),?,0.9%,.,-1.7%,14.6µM*
O=C(CCN1CCN(c2ccccc2)CC1)Nc1cccc(Br)c1,?,0.0%,6.4%,2.3%,-27.8%
COc1cccc(CN2CC(C(=O)N(C)Cc3ccnc4ccccc34)CCC2=O)c1 (configuration not stated),11.2%,0.8%,-25.3%,-5.2%,-9.6%
COc1ccc(NC(=O)c2cc3c(CO)cnc(C)c3oc2=Nc2cccc(C)c2)c(OC)c1,4.11µM*,.,4.4%,-2.0%,?
CC1CCC(C(C)C)C(OC(=O)C[n+]2cc(-c3ccc(Cl)cc3)n3c2CCC3)C1 (configuration not stated),2.31µM*,.,-4.4%,28.4%,2.91µM*
Cc1onc(-c2c(F)cccc2Cl)c1-c1nnc(-c2ccc(C(F)(F)F)cc2)o1,?,-3.7%,3.9%,8.7%,?
CCOc1ccc(NC(=O)Cn2c(=O)n(CCCCC(=O)NCc3ccc4c(c3)OCO4)c(=O)c3ccccc32)cc1,-23.8%,-0.9%,.,-11.8%,?
CCOC(=O)COc1cc(OCC(=O)OCC)c2c3c(c(=O)oc2c1)CCCC3,4.9%,.,-7.8%,6.3%,9.2%
FC(F)(F)c1cccc(N2CCC(N=CN3CCCCCC3)=N2)c1,?,8.1%,0.1%,-37.6%,-17.8%
O=c1n(Cc2ccc([N+](=O)[O-])cc2)c2ccccc2c2nc(-c3ccccc3)nn12,?,2.5%,.,1.6%,7.31µM*
Cc1[nH]c2ccccc2c1/C=N/NC(=O)c1cc(-c2cccs2)[nH]n1,20.6µM*,5.7%,11.5%,-7.9%,?
Cc1cc(C(=O)COC(=O)c2ccc(O)cc2O)c(C)n1-c1ccccc1,20.6µM*,8.8%,-6.5%,.,20.6µM*
O=C(c1ccc(-n2c(SCc3cc(F)ccc3F)nc3ccccc3c2=O)cc1)N1CCOCC1,25.9µM*,-4.3%,-3.7%,-3.0%,11.6µM*
Cc1ccc(OCCN2CCN(C(=O)CCC(=O)Nc3nnc(C)s3)CC2)cc1,-4.6%,-2.4%,2.3%,0.4%,-11.4%
Cn1cc(P(=O)(c2ccccc2)c2ccccc2)c2ccccc21,.,0.0%,.,.,.
CC1(C(=O)NS(=O)(=O)C2CC2)CCCN(C(=O)c2cccnc2Oc2ccccc2)C1 (configuration not stated),1.03µM*,.,.,.,?
SMILES,DT40 TDP1 no CPT,TDP1 block,uPA surface inh,miR-21 reporter,TDP1 cell CPT
CCOC(=O)[C@@H]1[C@H]2COc3ccccc3[C@H]2N2C(=O)N(c3ccc(C(F)(F)F)cc3)C(=O)[C@]12C,14.6µM*,.,0.3%,14.7%,18.4µM*
CCOc1c(Br)cc(/C=C(\C#N)C(=O)NC2CC2)cc1OC,?,7.5%,2.9%,-1.3%,?
Cc1ccc(CNC(=O)CSc2nc3ccccc3c(=O)n2CCCO)cc1,-23.7%,5.3%,1.7%,-2.0%,-19.3%
C=CCn1c(SCC(=O)c2[nH]c(C)c(C(=O)OCC)c2C)nc2scc(-c3ccccc3)c2c1=O,16.4µM*,-1.8%,2.0%,-8.6%,11.6µM*
COc1ccc(NC(=O)COC(=O)Cn2cnc3ccccc32)cc1,-10.6%,-0.2%,1.7%,.,-17.6%
Cc1cc2nc(-c3nnnn3Cc3ccccc3)c(=O)[nH]c2cc1C,16.4µM*,.,.,.,?
CC(C)Cn1c(N2CCN(CC(=O)Nc3ccc(Cl)cc3)CC2)nc2ccccc21,20.6µM*,2.8%,3.2%,-1.9%,?
Cc1cc(C)c(NC(=O)CN2C(=O)CCn3nc(-c4cccn4C)cc32)c(C)c1,11.4%,8.9%,.,10.2%,3.9%
Cc1ccc(C2C(C#N)=C(N)Oc3cc4c(cc32)OCO4)cc1 (configuration not stated),?,12.0%,-9.5%,18.2%,25.9µM*
Cn1c(SCC(=O)c2ccc3c(c2)Cc2ccccc2-3)nnc1-c1cccc(N)c1,?,-2.3%,-1.5%,-12.6%,?
CCOC(=O)c1ccc(NC(=O)Cn2ncc(Cl)c(Cl)c2=O)cc1,2.31µM*,3.4%,-12.3%,?,2.31µM*
COCCNC(=O)C(c1ccc(C)cc1)N(C(=O)CCC(=O)Nc1ccccn1)C1CCCC1 (configuration not stated),.,0.0%,.,-11.0%,.
Cc1ccc(NC(=O)CCSc2nc(-c3ccc4c(c3)OCO4)cc(C(F)(F)F)n2)cc1,.,5.3%,.,-8.3%,.
COc1ccc(C(=O)Nc2cc3c(cc2N2CCCCC2)n(C)c(=O)n3C)cc1OC,20.6µM*,5.5%,-3.2%,-2.9%,?
Cc1cccc(N(CC(=O)NCCSc2ccccn2)S(=O)(=O)c2ccccc2)c1,14.6µM*,2.3%,22.6%,0.7%,?
CCCCNC(=O)C1CCC(Cn2c(=O)c3sccc3n(CC(=O)Nc3ccccc3)c2=O)CC1 (configuration not stated),?,5.8%,.,-6.0%,14.6µM*
COc1ccc(N2C(=O)CC(NNc3ncc(Cl)cc3Cl)C2=O)cc1 (configuration not stated),14.6µM*,2.6%,2.6%,4.2%,14.6µM*
CC1CCc2cc(F)ccc2N1C(=O)c1cnc2sccn2c1=O (configuration not stated),-6.1%,2.2%,-61.6%,-6.1%,-1.6%
CC(C)Cc1cc(C(=O)Nc2ccccc2)c2ccccc2n1,-16.3%,.,9.5%,2.2%,-23.4%

# Screening data (PubChem)
